Sampled rows, rich in hits. Any-hit rate of the full collection: about 8.3%.
Chronic BCR inh = inhibitors of chronic active B-cell receptor signaling | ABC-DLBCL IkBa-CBG/CBR reporter, luminescence ratio, 4 h | Potency, µM (highest dose often 46.1 µM), for inactives: top-dose activity change, negative = inhibition, usual class: inhibitors | 340,000 tested, 0.05% active; active means well fitted inhibition curve with a large enough effect in the signal ratio, with a control signal flat, not every such curve was filed as active; inconclusive means small, poorly fitted or top-dose-only effect, or effect the other way, or a change in a side signal; the % refers to the signal ratio;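 further: potency means the concentration at half of the fitted maximal effect; plate controls were basal doxycycline-induced cells for no effect and cells given 10 µM MG132 for full effect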
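TMD8 human ABC-DLBCL cells with doxycycline-inducible IκBα–green luciferase fusion and unfused red luciferase, in 0.5% FBS medium; compounds up to 46 uM, 4 h at 37C. Green/red luminescence ratio, filter-overlap corrected, fitted to concentration-response curves.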
RORg inh = inhibitors of mouse ROR gamma transcriptional activity; P51450; Drosophila S2 Gal4-RORgamma UAS-luciferase reporter, 20 h; Potency, µM (doses to about 53.6 µM), for inactives: top-dose activity change, negative = inhibition, usual class: inhibitors; 310,000 tested, 5.4% active; AID 2551; further: potency means the concentration at half of the fitted maximal effect; on the % scale 0 is the no-effect control and ±100 the full control effect; nearly all actives have a fitted effect of over 60% in size
Target sequence (P51450 whole entry, looked up, the tested form may be a part): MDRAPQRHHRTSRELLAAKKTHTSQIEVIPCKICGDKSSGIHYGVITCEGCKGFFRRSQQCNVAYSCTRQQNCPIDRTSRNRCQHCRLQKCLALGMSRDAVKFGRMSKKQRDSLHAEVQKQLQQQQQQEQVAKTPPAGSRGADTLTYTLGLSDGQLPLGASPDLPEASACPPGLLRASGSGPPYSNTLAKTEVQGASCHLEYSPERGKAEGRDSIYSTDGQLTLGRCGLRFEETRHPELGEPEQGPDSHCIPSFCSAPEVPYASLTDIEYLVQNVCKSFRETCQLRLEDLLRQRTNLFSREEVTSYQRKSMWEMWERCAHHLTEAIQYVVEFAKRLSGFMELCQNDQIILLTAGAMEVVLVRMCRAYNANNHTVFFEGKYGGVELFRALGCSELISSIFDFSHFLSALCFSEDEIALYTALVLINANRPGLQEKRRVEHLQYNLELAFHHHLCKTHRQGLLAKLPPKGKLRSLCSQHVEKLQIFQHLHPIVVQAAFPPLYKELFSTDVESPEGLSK
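A Gal4/UAS one-hybrid system in insect cells: metallothionein-promoter Gal4–ROR gamma fusion plus Photinus luciferase reporter. Copper sulfate 700 uM final, 20 hr ambient incubation, luminescent detection after 10 min with reagent.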
Gal4-VP16 FLuc = Gal4-VP16 reporter inhibition counter-screen; Drosophila S2 Gal4-VP16 UAS-luciferase, luminescence, 20 h; 310,000 tested, 3.5% active; Potency, µM (highest dose often 53.6 µM), for the others: at the top dose activity, negative = inhibition, usual class: inhibitors;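 further: Gal4-VP16 expression switched on by copper sulfate through the metallothionein promoter; potency means the concentration at half of the fitted maximal effect; on the % scale 0 is the no-effect control and ±100 the full control effect; nearly all actives have a fitted effect of over 50% in size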
Giardia killer = kills Giardia lamblia; AID 540267; 340,000 tested, 0.15% active; activity change, % at 7.66 µM, hits read low; Giardia lamblia trophozoite viability; in the data active means activity change below about -80%; inconclusive means between about -30% and that limit;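 further: parasites exposed to compound for two days anaerobically before the ATP read; on the % scale 0 is the no-effect control and ±100 the full control effect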
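Giardia lamblia trophozoites (100 cells/well) were incubated with compounds for 48 h at 37 deg C under anaerobic conditions. Viability was read as ATP content by one-step luminescence after 15-30 min at room temperature.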
SW480 rerep = DNA re-replication induction in SW480 cells. SW480 DNA re-replication, Hoechst DNA content imaging, 48 h. Potency, µM (series often up to 46.1 µM), inactives show top-dose re-replication activation, usual class: activators. 340,000 tested, 1.8% active. AID 624297; further: potency means the concentration at half of the fitted maximal effect; % of control where 0% means no effect; nearly all actives have a fitted effect of over 55% in size
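Image-based read-out: total Hoechst fluorescence of nuclei (405 nm excitation, 500-530 nm emission), with hits raising the fraction of high-intensity nuclei. SW480 colon cells incubated 48 hr with compounds at 37 C.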
MCF10A rereplic = inducers of DNA re-replication in MCF 10A breast cells; MCF 10A DNA re-replication, Hoechst nuclear intensity, 48 h; Potency, µM (top dose mostly 46.1 µM), inactives show at the highest dose activity, positive = re-replication, most hits filed as activators; 350,000 tested, 2.9% active; AID 624296; further: potency means the concentration at half of the fitted maximal effect; % of control where 0% means no effect; nearly all actives have a fitted effect of over 50% in size
An asterisk follows results filed as active; ? = inconclusive; nt = not tested or not shown; [ ] = another dose, or the depositor's remark. Unless noted, the call rests on the fitted dose curve; in most records, active means well fitted curve in the direction sought with a large enough effect; inconclusive means small, poorly fitted or top-dose-only effect, or another doubt; inactive means no such curve, though single readings can be large; an effect the other way counts as inactive or inconclusive.

SMILES | Chronic BCR inh | RORg inh | Gal4-VP16 FLuc | Giardia killer | SW480 rerep | MCF10A rereplic
O=[N+]([O-])c1cccc(NC(=S)Nc2nc(-c3ccccc3Cl)cs2)c1 | ? | 2µM* | 2.51µM* | -8.4 | 21.7% | ?
COc1ccc2c(c1)C(=NNC(=O)c1ccccn1)c1cc(OC)ccc1-2 | ? | 2.82µM* | 3.98µM* | -6.9 | -0.8% | ?
COc1ccc(Nc2cc(C)nc3ccccc23)cc1 | nt | -2.9% | 5.2% | 17.5 | -6.8% | 4.7%
CCn1c(=O)c(C(=O)Nc2nc3ccccc3[nH]2)c(O)c2ccccc21 | ? | 11.2µM* | 8.91µM* | -17.2 | ? | 9.2µM*
CCOc1cc2nc(-c3ccc(OC)c(OC)c3)nc(N3CCOCC3)c2cc1OC | ? | 16.2% | -10.3% | 10.3 | 23.1µM* | ?
COc1ccc(-n2c(C)cc(C(=O)CN3C(=O)C(=O)N(Cc4ccccc4)C3=O)c2C)cc1 | -4.6% | -25.5% | -3.9% | -13.9 | 8.4% | 5.8µM*
COc1cc(C(=O)NCCNc2nc3c(C)c(C)ccc3cc2C#N)cc(OC)c1OC | -4.9% | 12.1%[1.91 µM] | 14.1% | -1.3 | ? | 20.6µM*
O=C(NC1CC1)C1=C[C@@H](C2CC2)C[C@@H](OCc2ccc(CO)cc2)O1 | -2.9% | 10.8% | -11.7% | -16.2 | -5.9%[9.22 µM] | -10.5%
CC1CCCCC1NC(=S)Nc1cccc(S(=O)(=O)N(C)C)c1 (stereo not drawn) | 0.5% | ? | 4.8%[10 µM] | -0.1 | 20.4% | -4.0%
O=C(Nc1nnc(SCc2ccc(Cl)cc2)s1)c1cnccn1 | 0.2% | 12.6µM* | 14.1µM* | -5.7 | 2.2% | 26.5%
CCOC(=O)c1cnc(-c2ccccc2)nc1-c1ccccc1 | ? | -4.6% | 1.0% | 10.9 | -1.9% | 12.4%
CCNC(=O)c1c(NC(C)=O)sc2c1CCCC2 | 6.7% | 0.5% | -6.1% | -9.4 | 0.7%[9.22 µM] | -2.1%
CCOC(=O)c1c(C)oc2c1c1c(c3ccccc32)OCN(Cc2ccccn2)C1 | -1.4% | 7.08µM* | 11.2µM* | 1.7 | -0.6%[9.22 µM] | 16.6%
COc1ccc(Nc2nc(C(=O)N(CCO)Cc3ccccc3)cs2)cc1 | 8.8% | 16.5% | -4.6% | -3.6 | -154.3% | ?
Cc1cc(-c2nnc(SCC(=O)Nc3ccccc3Cl)n2C)no1 | -1.7% | 2.8% | -5.2% | -4.8 | 1.7% | 1.5%
O=C(N/N=C/C=C/c1ccccc1[N+](=O)[O-])c1ccncc1 | -27.9% | 11.2µM* | 20µM* | -4.2 | 0.8% | -2.5%
O=C1CCC(=O)N1CC(=O)N1CCCc2ccccc21 | 5.1% | -22.4% | 0.7% | 19.6 | 2.2% | -3.0%
Cc1ccc(-n2c(C)cc(/C=N/NC(N)=S)c2C)cc1 | -20.2% | 2.82µM* | 4.47µM* | -27.6 | -1.6% | ?
CCOc1cccc(C(=O)NC(=S)Nc2cccc(NC(=O)c3ccccc3Cl)c2)c1 | ? | -40.5%[10 µM] | 0.631µM* | 22.9 | -13.6% | -5.3%
CCN(CC)S(=O)(=O)c1ccc(-c2nnc(SCC(N)=O)n2CC)cc1 | 11.5% | 18.9% | -6.9% | 2.3 | ? | -12.9%
CC1=C(C(=O)Nc2ccccn2)C(c2cccnc2)n2nnnc2N1 (stereo not drawn) | 4.6% | 7.3% | -0.9% | 8.9 | ? | 8.2µM*
Cc1oc(-c2ccccc2Cl)nc1CS(=O)CC(=O)N1CCN(c2ccccc2)CC1 (stereo not drawn) | -1.4% | 15.8% | 0.8% | 16.5 | ? | -4.2%
Cc1ccc(N=Nc2ccc(O)cc2)c(Br)c1 | ? | 2.82µM* | ? | -17.0 | -0.5% | 27.4%
O=C(NC(=S)Nc1ccccc1N1CCN(C(=O)c2ccccc2)CC1)c1cccs1 | 14.4% | -21.2% | -6.6% | 2.8 | -1.7% | 1.9%
C#CCOCCOCCOCCNc1nc(N2CCN(C(=O)[C@H]([C@@H](C)CC)n3cc([C@@H](N)Cc4ccc(O)cc4)nn3)CC2)nc(N2CCN(C(=O)[C@H](CCCCN)n3cc([C@@H](N)CC(C)C)nn3)CC2)n1 | -7.7% | -24.2% | -3.9% | nt | nt | nt
SMILES | Chronic BCR inh | RORg inh | Gal4-VP16 FLuc | Giardia killer | SW480 rerep | MCF10A rereplic
Nc1nc(SCC(=O)C23CC4CC(CC(C4)C2)C3)n[nH]1 | -1.7% | -0.8% | 4.2% | -7.8 | -3.0% | -17.2%
C[C@]1(C(=O)NCC2CC2)C=C[C@@H](Cc2ccccc2)N1C(=O)c1ccccc1 | nt | 37.3% | 5.6% | nt | nt | nt
Cc1nn(C)cc1C1Nc2ccccc2C(=O)N1O (stereo not drawn) | -4.5% | ? | 2.2% | 13.0 | 2.5% | 0.4%
CCc1nnc(N/N=C/c2c(Cl)cccc2Cl)n1N | ? | ? | ? | -10.3 | -2.4% | -8.7%
Cc1ccc(C2N=C(N)Nc3nc4ccccc4n32)cc1 (stereo not drawn) | -0.5% | -10.9% | 0.9% | 3.7 | -0.4% | 2.1%
COc1ccc(N2C(=O)CS/C2=N\C(=S)Nc2ccccc2)cc1 | 10µM* | -37.0% | -4.1% | -23.2 | -9.9% | 2.1%
CCOc1cccc(CN2CCCC(C(=O)c3cc(Cl)ccc3OC)C2)c1O (stereo not drawn) | 13.1% | -7.7% | -1.7% | -14.2 | 4.9% | 3.6%
Cc1ccc(-c2nc(-c3cccnc3)no2)cc1 | nt | ? | ? | 0.0 | -3.3% | 0.6%
CC1C/C(=N\Nc2ccc(S(N)(=O)=O)cc2[N+](=O)[O-])CC(C)(C)C1 (stereo not drawn) | 1.7% | ? | ? | -13.9 | 9.5% | 20.6µM*
O=C(CCN1CCN(C(=O)c2ccccc2)CC1)c1ccc(Br)cc1 | ? | -122.2% | ? | -1.6 | ? | 16.4µM*
CCN(CC)C1Oc2cc3c(cc2C(c2cc(OC)c(O)c(OC)c2)C1C)OCO3 (stereo not drawn) | nt | nt | nt | 1.4 | ? | ?
COc1cccc(C(=O)N/N=C(/CCC(=O)O)c2ccccc2)c1 | ? | ? | 25.4% | -21.3 | -1.6% | -8.8%
CCc1ccc(OCC(=O)NNC(=O)c2cnccn2)c(Br)c1 | -2.1% | ? | 6.31µM* | -18.3 | 20.4% | ?
O=C(/C=N/O)NCCCCNC(=O)/C=N/O | nt | -12.5%[10 µM] | -8.3%[10 µM] | nt | nt | nt
C/C(=N/NC(=O)c1ccccn1)c1ccco1 | ? | 10µM* | ? | -7.0 | 1.8% | 5.2%
CCOC(=O)C1(CC2CC2)CCN(Cc2cnc(-c3ccc(OC)cc3)nc2)CC1 | ? | 41.1% | 1.1% | -10.5 | -45.0% | 13µM*
CCC(=O)Nc1ccc(-c2nc3ccccc3c(=O)o2)cc1 | ? | -91.6% | 15.8µM* | 9.8 | 9.8% | 6.5%
N#CC1(NC(=O)CSc2nncn2-c2ccccc2F)CCCC1 | -2.2% | nt | nt | -10.6 | -21.8% | -1.8%
CC[C@H](C)C(N)C(=O)O (stereo partly drawn) | nt | -3.9% | -0.9% | nt | nt | nt
Cc1ccc2sc(NNC(=O)C3COc4ccccc4O3)nc2c1C (stereo not drawn) | -5.0% | 2µM* | 8.91µM* | 16.2 | -7.7% | 1.5%

Screening results: PubChem BioAssay, National Center for Advancing Translational Sciences (NCATS)
